# High-throughput results as filed in PubChem BioAssay.
# This is a sample that favours compounds with a hit; in the whole collection about 12% have one here.
# L3MBTL1 inh – inhibitors of human L3MBTL1. hit rate 0.66% among 230,000. Potency, µM (series often up to 57.1 µM), usual class: inhibitors. AlphaScreen L3MBTL1–H3K9me1 peptide binding. Q9Y468. AID 485360; further: nearly all actives have a fitted effect of over 60% in size
#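 AlphaScreen proximity signal between nickel-chelate acceptor and streptavidin donor beads (final 10 ug/mL) reports binding of 50 nM L3MBTL1 to 75 nM biotin-H3 K9me1 peptide; complex incubated with compounds 30 min at room temperature; cefsulodin titration as control.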
# BAZ2B block – inhibitors of human BAZ2B bromodomain; hit rate 4.4% among 360,000; Potency, µM (series often up to 114 µM), hits mostly inhibitors; AlphaScreen BAZ2B-H3K14Ac peptide displacement; AID 504333; Q9UIF8; further: nearly all actives have a fitted effect of over 60% in size
#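 AlphaScreen displacement of biotin-H3(5-23)K14Ac peptide (50 nM final) from BAZ2B (50 nM final) in PBS pH 7.4, 0.01% Tween-20; complex preformed 30 min RT, then compounds (top 110 uM) 30 min RT, beads 20 min dark.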
# Sfp inh – inhibitors of Bacillus subtilis Sfp phosphopantetheinyl transferase; Q9F4F7; Biochemical Sfp PPTase activity, qHTS; Potency, µM, actives largely listed as inhibitors; hit rate 3.5% among 310,000; AID 1490;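 further: the enzyme is Sfp with the accession as filed and its product quenches rhodamine fluorescence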
#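 After 15 min at room temperature with compound, 15 nM Sfp received 5 uM rhodamine-CoA plus 12.5 uM BHQ-2-ybbR (50 mM Hepes pH 7.6, 10 mM MgCl2). Rate came from the fluorescence difference over 30 min, ex 525/em 598 nm.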
# G9a inh – inhibitors of human histone lysine methyltransferase G9a. Q96KQ7. hit rate 8.8% among 350,000. G9a H3K9 monomethylation, AlphaScreen, 2 h. AID 504332. Potency, µM (series often up to 102 µM), hits mostly inhibitors; further: nearly all actives have a fitted effect of over 75% in size
# Target sequence (Q96KQ7 913-1193 limits assumed): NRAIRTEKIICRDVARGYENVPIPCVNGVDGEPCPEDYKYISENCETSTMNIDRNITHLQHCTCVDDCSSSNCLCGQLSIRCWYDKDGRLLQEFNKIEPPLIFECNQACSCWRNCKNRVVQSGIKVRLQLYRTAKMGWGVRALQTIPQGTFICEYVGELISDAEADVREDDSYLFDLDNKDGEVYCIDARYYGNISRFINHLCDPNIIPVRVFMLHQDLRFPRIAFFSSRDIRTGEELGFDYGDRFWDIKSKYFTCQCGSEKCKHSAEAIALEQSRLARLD
#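 AlphaScreen detection with an anti-monomethyl H3K9 antibody quantified product after a 2 h room-temperature reaction containing 500 nM biotinylated H3K9 peptide, 20 µM SAM and 20 nM enzyme, which had been preincubated 15 min with compound.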
# JMJD2A Tudor inh – blocks the human JMJD2A Tudor domain. O75164. hit rate 4.4% among 390,000. AlphaScreen JMJD2A-Tudor / H3K4me3 peptide binding. Potency, µM (titrated, usually from 114 µM), usual class: inhibitors; further: nearly all actives have a fitted effect of over 50% in size
# HP1b binding inh – inhibitors of HP1-beta chromodomain binding to methylated histone tails; hit rate 0.56% among 390,000; Potency, µM (titrated, usually from 114 µM), most hits filed as inhibitors; AID 540317; P83916; AlphaScreen HP1-beta / biotin-H3K9me3 peptide binding; further: nearly all actives have a fitted effect of over 70% in size
# Target sequence (P83916 whole entry, looked up): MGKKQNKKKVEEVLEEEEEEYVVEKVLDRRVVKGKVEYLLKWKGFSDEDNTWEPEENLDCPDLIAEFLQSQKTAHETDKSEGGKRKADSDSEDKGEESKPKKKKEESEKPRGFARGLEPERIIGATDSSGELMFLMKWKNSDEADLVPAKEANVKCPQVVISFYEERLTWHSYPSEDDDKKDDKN
#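 AlphaScreen: HP1-beta (50 nM) preformed 30 min with biotin-H3(1-18)K9me3 peptide (50 nM) in PBS pH 7.4, 0.01% Tween-20. Compound added for 30 min at RT, then streptavidin donor/nickel chelate acceptor beads (10 ug/mL) for 30 min.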
# Numbers stand for hits; i = inactive; ? = inconclusive; nt = no result given; [ ] = remark or other dose. The call rests on the fitted dose curve; in most records, active means well fitted curve in the direction sought with a large enough effect; inconclusive means small, poorly fitted or top-dose-only effect, or another doubt; inactive means no such curve, though single readings can be large; an effect the other way counts as inactive or inconclusive.
SMILES,L3MBTL1 inh,BAZ2B block,Sfp inh,G9a inh,JMJD2A Tudor inh,HP1b binding inh
CCOC(=O)c1c(C)c(C(=O)NCc2ccc(Cl)cc2)c(C)n1C,nt,i,nt,i,i,i
COCCn1nnnc1C(C(C)C)N1CCN(C(=O)c2ccco2)CC1 (stereo not drawn),nt,i,i,i[12.7 µM],44.7µM,i
COc1cc(C(=O)O[C@H]2C/C(C)=C/CC/C(C)=C/[C@@H](O)C2C(C)C)ccc1O (stereo partly drawn),nt,nt,i,nt,nt,nt
CCCNC(=O)c1ccc2snnc2c1,i,i,i,i,i,i
COc1cc(C(=O)NNC(=O)CCOc2cccc(Br)c2)cc(OC)c1OC,i,i,nt,i[2.33 µM],i,i
N#C/C(=C\c1ccc(-c2ccc(Br)cc2)o1)C(=O)Nc1ccccc1O,nt,i,nt,i,i,i
Cc1cccc(OCCSc2nc3ccccc3n2CC(=O)N2CCOCC2)c1C,nt,?,nt,10µM,i,i
O=C(CSc1nnc2[nH]c(=O)cc(-c3ccccc3)n12)Nc1cc(C(F)(F)F)ccc1Cl,nt,i,nt,i,i,i
Cc1ccc(S(=O)(=O)CC(=O)N(CCCN(C)C)c2nc3ccc(C)cc3s2)cc1,i,i,nt,i[0.501 µM],i,i
COc1cccc2sc(N(CCCN(C)C)C(=O)c3ccc(S(=O)(=O)N4CCCc5ccccc54)cc3)nc12,nt,39.8µM,?,nt,?,i
Cc1ccc(S(=O)(=O)c2c(C)cc(C)nc2Cl)c(C)c1,i,i,i,i,i,i
Cn1c(=O)c(=O)n(C)c2cc(N3CCOCC3)c(NS(=O)(=O)c3ccc([N+](=O)[O-])cc3)cc21,nt,79µM,50µM,?,?,i
CCOC(=O)c1nnc2c(-c3ccc(Cl)cc3)c(C)nn2c1N,nt,i,nt,i,i,i
O=C(CSc1nnc(COc2ccc(Cl)cc2)o1)Nc1ccc(N2CCOCC2)cc1,i,i,nt,32µM,i,i
CCN(CC)S(=O)(=O)c1ccc2c(c1)N(CC(=O)Nc1ccc(OC)cc1)C(=O)CS2,nt,i,nt,i,i,i
CCOC(=O)c1[nH]c(=S)[nH]c1C,nt,nt,nt,nt,5µM,i
NC(=O)CC(NC(=O)c1cccc(Br)c1)c1ccc(N2CCC(N3CCCCC3)CC2)c([N+](=O)[O-])c1 (stereo not drawn),i,i,i,44.7µM,i,i
COc1ccc(-c2nc(SCC(=O)NCCCc3ccccc3)n[nH]2)cc1,nt,i,nt,i,i,i
CCc1ccc2occ(CC(=O)Nc3c(C(=O)c4ccccc4)oc4ccccc34)c2c1,nt,i,nt,i,i,i
CC(=O)N1N=C2c3ccccc3CCC2C1c1cccs1 (stereo not drawn),i,i,i,nt,i,i
CCn1cc(S(=O)(=O)c2ccc(C)cc2)[nH]c1=O,nt,i,i,i,i,i
O=C(NCCN1C(=O)S/C(=C\c2cccnc2)C1=O)C1=NN(c2ccccc2)C(=O)CC1,i,i,i,i,3.5µM,i
CCOC(=O)C1CCN(C(=O)c2ccc3c(c2)N=C(CC)c2cc(C)ccc2S3)CC1,nt,i,nt,?,?,i
COc1ccc(-c2c(=O)n(OC)c3ccccc3[n+]2[O-])cc1OC,nt,i,56.2µM,31.6µM,i,i
Cc1ccc(NC2CCCN(C(=O)c3cn(C)c4ccccc34)C2)cc1C (stereo not drawn),nt,?,i,?,25.1µM,i
SMILES,L3MBTL1 inh,BAZ2B block,Sfp inh,G9a inh,JMJD2A Tudor inh,HP1b binding inh
COc1ccc(C)cc1N(C)C(=O)c1c2c(nc3ccccc13)C(=O)N(C1CCCCC1)C2,nt,i,nt,i,i,?
CN(C)c1ccc(CNC(=O)c2cc3ccccn3n2)cc1,nt,?,nt,16µM,?,i
CCCCn1cc(S(=O)(=O)c2ccc(CC)cc2)c(=O)c2cc(F)c(N3CCOCC3)cc21,nt,i,nt,i,i,i
CCN(CC)c1nn2c(=O)c(C(=O)NCc3cccc(OC)c3OC)cnc2s1,nt,i,nt,i,i,i
Cc1cc(-c2nc(C)c(C(=O)NNS(=O)(=O)c3cccc(C(F)(F)F)c3)s2)no1,i,i,i,nt,i,i
Cc1ccc(-c2nsc(NC(=O)c3oc4cc(C)c(Cl)cc4c3C)n2)cc1,nt,i,nt,i,i,i
